In the supplement of paper PMC10849652:
Targets with a hit are over-represented here; the source holds about 7,900 in all. About 0.6% of all pairs of compound and target were hits. Values without a mark were called inactive.

Tests used:
Assay in all cases: log2 fold change, soluble protein after heating vs DMSO (PISA); higher = thermal stabilisation; K562 cells, 10 uM, 30 min; active = over 0.2 and 3.5 SD of the protein, either way, in both replicates (recomputed)
[1] = compound: CC1=C(C=C(C=C1)NC(=O)C2=CC(=CC=C2)C(C)(C)C#N)NC3=CC4=C(C=C3)N=CN(C4=O)C
In short: (§1)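 K562 cells at 2×10^6 cells/mL were given 10 μM compound for 30 min. Aliquots then went through 3 min of heating across 48°C-58°C, were pooled, and were extracted in PBS with 0.5% NP-40 at 4°C, and the supernatant after 21,000xg for 90 min was quantified by TMTpro 16plex LC-MS/MS with channel sums equalised. Thermal stability relative to control samples, from duplicates, is given as log2 fold change.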

[2] = compound: CC1=C(C=C(C=C1)NC(=O)C2=CC(=CC=C2)N(C)C)NC(=O)C3=CC=C(C=C3)O
In short: as §1

[3] = compound: CC1=CC=C(C=C1)SC2=C3C=C(SC3=CN=C2)C(=O)N
In short: as §1

Nexturastat A = compound: CCCCN(Cc1ccc(C(=O)NO)cc1)C(=O)Nc1ccccc1 [Nexturastat A]
In short: as §1

[4] = compound: CCCS(=O)(=O)Nc1ccc(F)c(C(=O)c2c[nH]c3ncc(Cl)cc23)c1F
In short: as §1

[5] = compound: CCCc1cc(C)[nH]c(=O)c1CNC(=O)c1cc(-c2ccnc(N3CCN(C)CC3)c2)cc2c1cnn2C(C)C
In short: as §1

givinostat = compound: CCN(CC)Cc1ccc2cc(COC(=O)Nc3ccc(C(=O)NO)cc3)ccc2c1 [givinostat]
In short: as §1

barasertib = compound: CCN(CCCOc1ccc2c(Nc3cc(CC(=O)Nc4cccc(F)c4)[nH]n3)ncnc2c1)CCOP(=O)(O)O [barasertib]
In short: as §1

[6] = compound: CC[C@@H]1C(=O)N(C)c2cnc(Nc3ccc(C(=O)NC4CCN(C)CC4)cc3OC)nc2N1C1CCCC1
In short: as §1

volasertib = compound: CC[C@@H]1C(=O)N(C)c2cnc(Nc3ccc(C(=O)N[C@H]4CC[C@H](N5CCN(CC6CC6)CC5)CC4)cc3OC)nc2N1C(C)C [volasertib]
In short: as §1

[7] = compound: CC[C@H](C)N1C=C(C2=C(C=C(C=C21)C3=CN=C(C=C3)N4CCNCC4)C(=O)NCC5=C(C=C(NC5=O)C)C)C
In short: as §1

epoxomicin = compound: CC[C@H](C)[C@@H](C(=O)N[C@@H]([C@@H](C)O)C(=O)N[C@@H](CC(C)C)C(=O)[C@]1(CO1)C)NC(=O)[C@H]([C@@H](C)CC)N(C)C(=O)C [epoxomicin]
In short: as §1

[8] = compound: CCn1c(C(=O)N(C2CC2)C2CC2)cc2c3c(ncn3C)c(Nc3cc(C)n(C)n3)nc21
In short: as §1

[9] = compound: CCn1cc(-c2ccnc3[nH]c(-c4cccc(CN(C)C)c4)cc23)c(-c2ccc(NC(=O)N(C)C)cc2)n1
In short: as §1

rosiglitazone = compound: CN(CCOC1=CC=C(C=C1)C[C@H]2C(=O)NC(=O)S2)C3=CC=CC=N3 (racemic) [rosiglitazone]
In short: as §1

[10] = compound: CN1C2=C(C3=C1C(=O)N(N=C3)CC4=CC(=CC=C4)N)SC(=C2)S(=O)C
In short: as §1

[11] = compound: CN1CCC(CNc2ccc3ncc(-c4cccc(OC(F)(F)F)c4)n3n2)CC1
In short: as §1

[12] = compound: CC1=NC(=CC=C1)C2=C(N=C(N2)C(C)(C)C)C3=CC4=NC=CN=C4C=C3
In short: as §1

vemurafenib = compound: CCCS(=O)(=O)Nc1ccc(F)c(C(=O)c2c[nH]c3ncc(-c4ccc(Cl)cc4)cc23)c1F [vemurafenib]
In short: as §1

[13] = compound: CN(C)CC(=O)Nc1ccc2[nH]c(=O)c3ccccc3c2c1
In short: as §1

UniProt P36406, sequence (P36406 whole entry, looked up): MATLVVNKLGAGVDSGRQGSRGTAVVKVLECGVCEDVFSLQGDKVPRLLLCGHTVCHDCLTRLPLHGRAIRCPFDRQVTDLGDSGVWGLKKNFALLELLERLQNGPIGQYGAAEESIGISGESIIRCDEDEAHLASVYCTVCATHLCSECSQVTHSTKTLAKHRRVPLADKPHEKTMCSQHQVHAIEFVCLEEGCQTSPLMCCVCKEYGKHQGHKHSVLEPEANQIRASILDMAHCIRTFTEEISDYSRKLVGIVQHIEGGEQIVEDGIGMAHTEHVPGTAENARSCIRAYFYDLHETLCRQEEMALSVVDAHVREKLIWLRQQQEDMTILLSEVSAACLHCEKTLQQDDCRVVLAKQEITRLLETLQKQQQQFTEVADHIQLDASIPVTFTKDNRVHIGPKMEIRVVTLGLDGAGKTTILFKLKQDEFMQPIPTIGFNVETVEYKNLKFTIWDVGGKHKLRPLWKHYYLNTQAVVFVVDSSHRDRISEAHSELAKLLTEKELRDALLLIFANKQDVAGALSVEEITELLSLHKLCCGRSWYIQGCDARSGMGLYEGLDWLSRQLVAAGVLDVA
UniProt O60784, sequence (O60784 whole entry, looked up): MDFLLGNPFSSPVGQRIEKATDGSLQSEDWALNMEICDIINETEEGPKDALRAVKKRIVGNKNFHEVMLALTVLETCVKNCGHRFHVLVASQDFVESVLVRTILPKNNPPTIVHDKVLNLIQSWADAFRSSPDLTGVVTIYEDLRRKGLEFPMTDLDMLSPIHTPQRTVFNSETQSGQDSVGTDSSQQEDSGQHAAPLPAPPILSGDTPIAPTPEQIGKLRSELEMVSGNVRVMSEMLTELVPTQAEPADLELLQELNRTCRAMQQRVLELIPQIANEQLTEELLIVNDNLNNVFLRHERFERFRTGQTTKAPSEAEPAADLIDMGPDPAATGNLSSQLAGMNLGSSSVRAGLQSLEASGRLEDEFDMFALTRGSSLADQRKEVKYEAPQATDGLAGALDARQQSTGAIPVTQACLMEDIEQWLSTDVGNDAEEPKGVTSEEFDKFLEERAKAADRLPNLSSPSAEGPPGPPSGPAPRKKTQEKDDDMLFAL
UniProt Q629K1, sequence (Q629K1 whole entry, looked up): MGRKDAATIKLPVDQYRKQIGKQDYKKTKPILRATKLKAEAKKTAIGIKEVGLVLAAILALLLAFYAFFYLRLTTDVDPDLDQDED
UniProt Q86XT9, sequence (Q86XT9 whole entry, looked up): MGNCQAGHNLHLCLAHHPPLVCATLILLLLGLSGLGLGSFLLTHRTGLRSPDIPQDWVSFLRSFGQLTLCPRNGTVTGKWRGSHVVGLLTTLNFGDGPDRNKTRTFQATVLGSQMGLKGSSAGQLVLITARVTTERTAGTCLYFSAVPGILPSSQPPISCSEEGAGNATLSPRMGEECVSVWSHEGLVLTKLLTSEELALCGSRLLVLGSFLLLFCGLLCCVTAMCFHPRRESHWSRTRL
UniProt Q5U3C3, sequence (Q5U3C3 whole entry, looked up): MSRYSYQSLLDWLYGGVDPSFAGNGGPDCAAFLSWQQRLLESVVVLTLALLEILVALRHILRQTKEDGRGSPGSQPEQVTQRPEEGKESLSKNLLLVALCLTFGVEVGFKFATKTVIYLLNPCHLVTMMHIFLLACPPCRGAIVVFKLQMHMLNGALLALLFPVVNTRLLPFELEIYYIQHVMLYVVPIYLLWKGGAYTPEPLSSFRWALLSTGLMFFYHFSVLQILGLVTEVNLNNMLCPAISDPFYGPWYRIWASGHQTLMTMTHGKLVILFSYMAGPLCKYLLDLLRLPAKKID
UniProt O75691, sequence (O75691 whole entry, looked up): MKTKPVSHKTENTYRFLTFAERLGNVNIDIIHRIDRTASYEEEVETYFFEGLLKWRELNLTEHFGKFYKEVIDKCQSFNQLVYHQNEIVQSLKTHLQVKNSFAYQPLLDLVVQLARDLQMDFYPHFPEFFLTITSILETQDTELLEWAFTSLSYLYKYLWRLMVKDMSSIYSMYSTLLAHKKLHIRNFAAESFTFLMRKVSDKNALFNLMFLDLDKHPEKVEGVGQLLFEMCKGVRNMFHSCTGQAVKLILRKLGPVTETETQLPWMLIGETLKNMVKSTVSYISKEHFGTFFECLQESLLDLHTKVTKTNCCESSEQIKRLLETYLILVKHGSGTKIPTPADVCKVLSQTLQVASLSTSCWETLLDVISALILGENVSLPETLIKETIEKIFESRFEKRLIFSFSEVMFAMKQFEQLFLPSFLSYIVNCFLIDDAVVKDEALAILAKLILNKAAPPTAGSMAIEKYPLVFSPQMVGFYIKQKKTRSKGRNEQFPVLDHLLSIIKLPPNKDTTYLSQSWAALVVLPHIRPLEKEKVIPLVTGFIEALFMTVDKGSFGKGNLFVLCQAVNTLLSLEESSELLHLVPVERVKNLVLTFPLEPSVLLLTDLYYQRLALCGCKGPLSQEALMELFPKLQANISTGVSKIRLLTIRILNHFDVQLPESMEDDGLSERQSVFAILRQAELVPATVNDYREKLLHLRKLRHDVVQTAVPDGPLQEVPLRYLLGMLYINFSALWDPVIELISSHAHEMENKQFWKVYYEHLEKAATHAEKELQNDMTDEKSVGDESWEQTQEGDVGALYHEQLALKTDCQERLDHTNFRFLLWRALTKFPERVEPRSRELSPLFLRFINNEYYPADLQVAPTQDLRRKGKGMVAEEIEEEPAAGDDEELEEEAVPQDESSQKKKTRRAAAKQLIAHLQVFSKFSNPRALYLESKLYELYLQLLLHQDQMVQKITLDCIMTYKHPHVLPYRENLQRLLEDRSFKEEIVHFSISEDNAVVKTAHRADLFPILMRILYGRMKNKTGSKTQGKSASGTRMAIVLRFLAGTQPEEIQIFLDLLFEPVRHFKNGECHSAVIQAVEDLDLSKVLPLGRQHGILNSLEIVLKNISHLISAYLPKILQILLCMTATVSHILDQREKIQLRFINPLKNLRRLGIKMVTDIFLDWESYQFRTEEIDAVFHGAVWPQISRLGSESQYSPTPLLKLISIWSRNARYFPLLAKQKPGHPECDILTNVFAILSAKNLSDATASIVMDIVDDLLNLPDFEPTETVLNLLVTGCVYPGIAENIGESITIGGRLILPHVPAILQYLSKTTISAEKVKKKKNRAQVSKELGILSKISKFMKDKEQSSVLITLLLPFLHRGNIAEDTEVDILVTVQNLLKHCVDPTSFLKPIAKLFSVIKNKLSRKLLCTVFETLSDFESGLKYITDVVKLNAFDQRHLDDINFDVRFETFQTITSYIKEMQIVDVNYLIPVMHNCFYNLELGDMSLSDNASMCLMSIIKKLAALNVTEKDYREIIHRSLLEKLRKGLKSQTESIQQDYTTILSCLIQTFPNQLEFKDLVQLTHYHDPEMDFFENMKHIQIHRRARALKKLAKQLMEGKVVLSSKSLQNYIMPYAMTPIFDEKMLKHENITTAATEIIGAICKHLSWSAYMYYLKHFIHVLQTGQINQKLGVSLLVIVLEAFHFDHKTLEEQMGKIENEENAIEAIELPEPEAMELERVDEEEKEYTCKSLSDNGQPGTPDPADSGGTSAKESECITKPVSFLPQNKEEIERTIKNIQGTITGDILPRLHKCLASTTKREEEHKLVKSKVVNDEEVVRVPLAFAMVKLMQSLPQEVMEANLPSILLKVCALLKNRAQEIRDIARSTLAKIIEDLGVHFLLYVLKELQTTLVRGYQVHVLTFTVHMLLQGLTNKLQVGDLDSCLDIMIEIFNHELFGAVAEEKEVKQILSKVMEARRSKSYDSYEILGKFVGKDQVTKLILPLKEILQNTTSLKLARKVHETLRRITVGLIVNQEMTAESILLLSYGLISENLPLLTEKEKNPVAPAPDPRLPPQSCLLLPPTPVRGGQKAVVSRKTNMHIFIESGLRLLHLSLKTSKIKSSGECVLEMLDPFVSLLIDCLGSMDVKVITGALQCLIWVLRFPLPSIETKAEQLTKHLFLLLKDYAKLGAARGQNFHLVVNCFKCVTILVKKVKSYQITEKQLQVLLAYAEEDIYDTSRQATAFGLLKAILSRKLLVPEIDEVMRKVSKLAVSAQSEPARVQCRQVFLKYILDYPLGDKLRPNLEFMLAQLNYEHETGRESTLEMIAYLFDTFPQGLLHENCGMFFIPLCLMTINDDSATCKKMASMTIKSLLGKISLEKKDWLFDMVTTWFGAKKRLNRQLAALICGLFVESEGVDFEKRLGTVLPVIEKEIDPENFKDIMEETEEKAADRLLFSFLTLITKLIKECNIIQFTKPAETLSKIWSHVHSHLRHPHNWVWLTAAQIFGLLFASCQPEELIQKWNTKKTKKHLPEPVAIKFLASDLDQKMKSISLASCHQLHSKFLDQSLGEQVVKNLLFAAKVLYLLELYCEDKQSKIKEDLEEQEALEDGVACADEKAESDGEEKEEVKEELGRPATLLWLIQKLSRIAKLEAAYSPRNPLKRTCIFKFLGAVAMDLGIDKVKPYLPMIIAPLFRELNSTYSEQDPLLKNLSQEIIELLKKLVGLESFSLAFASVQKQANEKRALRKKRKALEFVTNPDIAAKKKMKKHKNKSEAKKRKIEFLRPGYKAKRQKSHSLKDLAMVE
UniProt Q8N2K1, sequence (Q8N2K1 whole entry, looked up): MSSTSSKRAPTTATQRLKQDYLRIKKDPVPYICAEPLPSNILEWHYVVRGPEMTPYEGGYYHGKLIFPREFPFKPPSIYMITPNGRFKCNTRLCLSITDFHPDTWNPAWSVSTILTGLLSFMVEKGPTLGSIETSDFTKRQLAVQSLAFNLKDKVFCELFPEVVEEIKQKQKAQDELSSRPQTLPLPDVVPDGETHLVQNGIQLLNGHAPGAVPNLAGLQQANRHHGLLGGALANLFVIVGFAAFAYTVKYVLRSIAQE
UniProt Q86TN4, sequence (Q86TN4 whole entry, looked up): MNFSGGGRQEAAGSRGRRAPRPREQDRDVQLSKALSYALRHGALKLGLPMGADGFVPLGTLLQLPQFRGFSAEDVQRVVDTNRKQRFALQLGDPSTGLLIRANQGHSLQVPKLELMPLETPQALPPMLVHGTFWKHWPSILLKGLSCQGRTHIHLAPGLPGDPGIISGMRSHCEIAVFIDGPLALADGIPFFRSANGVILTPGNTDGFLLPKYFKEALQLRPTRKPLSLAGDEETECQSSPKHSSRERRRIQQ

Target	log2 fold change [1]	log2 fold change [2]	log2 fold change [3]	log2 fold change (Nexturastat A)	log2 fold change [4]	log2 fold change [5]	log2 fold change (givinostat)	log2 fold change (barasertib)	log2 fold change [6]	log2 fold change (volasertib)	log2 fold change [7]	log2 fold change (epoxomicin)	log2 fold change [8]	log2 fold change [9]	log2 fold change (rosiglitazone)	log2 fold change [10]	log2 fold change [11]	log2 fold change [12]	log2 fold change (vemurafenib)	log2 fold change [13]
TMEM268 isoform 3 (UniProt Q5VZI3)	0.056	0.024	-0.178	0.124	0.083	0.18	0.11	-0.461	-0.088	-0.005	0.112	0.536 (active)	0.093	0.013	0.098	0.025	-0.123	–	–	–
TMEM164 (UniProt Q5U3C3)	0.288	–	0.05	-0.142	0.078	-0.305	-0.038	-0.095	-0.01	-0.145	-0.01	0.082	0.045	-0.053	0.135	-0.001	-0.021	-0.047	-0.083	0.07
TOM1 (UniProt O60784)	0.058	–	–	0.504 (active)	–	-0.015	-0.09	-0.039	–	–	–	0.094	0.035	-0.072	0.019	–	-0.664 (active)	-0.022	–	–
TMEM8A (UniProt Q9HCN3)	0.101	0.017	-0.047	–	-0.073	-0.077	0.014	-0.189	-0.11	0.008	-0.108	–	0.068	-0.037	0.009	0.082	-0.104	–	-0.003	-0.031
UBAP2L (UniProt F8W726)	–	–	-0.093	–	0.004	0.014	-0.067	-0.058	0.077	-0.002	-0.094	–	0.008	0.025	0.123	–	-0.027	–	–	–
XIAP (UniProt P98170)	-0.047	–	-0.045	-0.045	0	-0.049	0.019	0	-0.135	-0.457 (active)	0.094	0	-0.029	0	0.043	-0.101	-0.131	–	0.035	0.071
TRIM5 (UniProt Q9C035)	-0.063	-0.197	–	0.033	–	–	0.119	–	–	–	–	0	0.017	–	–	0.25	–	–	-0.044	-0.005
UFM1 isoform 2 (UniProt P61960)	0.004	–	-0.01	-0.36 (active)	0.001	0.127	-0.146	0.053	0.116	0.012	0.069	0.029	0.034	-0.001	-0.03	0.004	-0.005	–	-0.13	0.114
TRIQK (UniProt Q629K1)	-0.022	-0.007	–	-0.028	–	0.014	–	-0.041	–	–	–	-0.02	–	–	0.039	-0.04	–	-0.173	–	–
WDR4 isoform 3 (UniProt P57081)	-0.041	–	–	-0.031	–	–	–	0.08	–	–	–	0.017	–	-0.044	0.142	–	-0.036	–	–	–
TXNRD1 isoform 7 (UniProt Q16881)	-0.567	–	-0.037	0.221	0.049	–	0.403	0.041	0.054	-0.106	–	0.155	-0.001	-0.501	0.024	0.101	-0.028	–	-0.123	-0.074
TOM1L2 (UniProt Q6ZVM7)	-0.038	–	–	-0.046	–	–	0.025	–	–	–	-0.025	-0.035	0.09	–	–	-0.071	–	-0.132	-0.008	0.127
UBE2D1 (UniProt P51668)	-0.08	0.029	0.021	–	0.097	-0.004	-0.035	0.047	-0.123	-0.333 (active)	-0.024	–	0.037	-0.045	0.099	-0.109	-0.095	–	0.156	0.017
TMEM184C (UniProt Q9NVA4)	-0.07	0.028	–	-0.02	–	-0.028	–	0.055	-0.03	–	0.033	0.087	–	0.08	0.088	-0.237	-0.492 (active)	0.028	0.024	-0.013
UTP20 (UniProt O75691)	–	–	0.037	0.755 (active)	-0.086	–	0.463	–	–	0.093	–	-0.355	0.105	–	–	–	–	–	–	–
WARS1 (UniProt G3V3P2)	-0.055	–	–	–	–	–	–	-0.255	–	–	–	–	–	–	1.27	–	–	–	–	–
XRCC1 (UniProt P18887)	0.049	0.063	–	0.429	–	–	0.01	–	–	–	–	-0.1	-0.09	0.006	–	-0.192	-0.239	-0.222	–	–
TTC26	–	0.116	–	–	–	–	–	-0.139	–	–	–	–	–	–	0.068	–	–	–	-0.598 (active)	-0.088
TMEM104 (UniProt Q8NE00)	–	0.058	-0.015	-0.046	-0.173	-0.126	-0.012	–	-0.019	0.043	-0.033	-0.19	-0.027	0.204	–	0.12	0.018	-0.039	–	–
WARS1 (UniProt G3V227)	–	–	–	0.459	–	–	–	0.004	–	–	–	-0.28	–	–	0.309	0.207	–	–	-0.455	-0.045
WARS1 (UniProt G3V339)	–	–	–	0.188	–	–	–	–	–	–	–	-0.238	–	–	–	–	–	–	–	–
TUBA4A (UniProt C9JJQ8)	-0.019	–	0.022	–	-0.065	–	–	0.136	-0.115	0.099	–	–	–	–	-0.078	0.114	–	0.138	0.053	0.09
TRPT1 isoform 4 (UniProt Q86TN4)	-1.08 (active)	0.136	–	–	–	0.029	0.179	–	0.084	–	–	–	0.071	–	–	–	–	-0.008	–	–
TMEM219 (UniProt Q86XT9)	0.021	–	0.02	0.311	-0.107	–	-0.029	-0.187	–	-0.111	0.033	0.035	0.002	0.037	0.078	-0.085	-0.029	–	0.172	0.094
WARS1 (UniProt G3V5U1)	-0.795	–	–	0.136	–	-0.118	–	-0.007	-0.03	–	–	-0.237	–	–	0.554	–	–	-0.638	–	–
UBE2J2 isoform 3 (UniProt Q8N2K1)	-0.085	–	0.024	0.028	-0.027	–	0.009	0.006	-0.07	-0.157	–	0.254	0.047	-0.418	0.068	-0.055	0.122	–	0.214	0.04
VWA3B isoform 6 (UniProt Q502W6)	–	0.104	0.072	-0.292	0.008	-0.169	0.011	0.057	-0.038	-0.631 (active)	-0.203	-0.262	-0.037	-0.125	0.076	-0.023	-0.234	0	-0.1	-0.007
TRIM23 (UniProt P36406)	-0.025	-0.008	–	–	–	0.055	0.027	0.021	0.013	–	0.049	–	-0.059	-0.089	-0.231	-0.116	-0.228	0.036	-0.022	0.025
